Experimental data: PubChem BioAssay (EPA / NIEHS)
Records with an inconclusive call do not appear. Active and inactive are the calls of the source. Rule for the calls, unless noted: active = hit-call score of the fitted dose curve at least 0.9, where 1 is the maximum; inactive = score below 0.9.

Experiments:
[1] = CCTE_Simmons_MITO_basal_resp_rate: CCTE's HepG2 Seahorse XF Respirometric Screening Assay at Basal Respiratory State, Simmons Lab (AID 2284001); details: actives raise or lower the signal
How it was run: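 HepG2 cells were given test chemicals at 7 concentrations, 125 nM to 100 uM final, and oxygen consumption rate was read every 6 min (3 min mix, 3 min measure) over 72 min. Basal-phase OCR was fitted bidirectionally against DMSO.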

[2] = CCTE_Simmons_MITO_max_resp_rate: CCTE's HepG2 Seahorse XF Respirometric Screening Assay at Maximal Respiratory State [uncoupled], Simmons Lab (AID 2284002); details: actives raise or lower the signal
How it was run: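 HepG2 oxygen consumption was read on a Seahorse XF96 after FCCP uncoupler injection, following test compound injection; 7 concentrations, 125 nM–100 uM final, three biological replicates. Bidirectional fitting against DMSO vehicle baseline.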

[3] = CCTE_Simmons_MITO_inhib_resp_rate: CCTE's HepG2 Seahorse XF Respirometric Screening Assay at Inhibited Respiratory State [full ETC block], Simmons Lab (AID 2284006); details: actives raise or lower the signal
How it was run: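 Inhibited respiration was taken as HepG2 oxygen consumption after rotenone/antimycin A, which followed test-compound and FCCP injections. Chemicals were tested at seven final concentrations from 125 nM to 100 uM. Activity was fitted bidirectionally relative to DMSO.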

[4] = CCTE_Simmons_MITO_viability: CellTiter-Glo Viability Assessment for CCTE's HepG2 Seahorse XF Respirometric Screening Assay [post-hoc], Simmons Lab (AID 2284007; active = hit-call score of the fitted dose curve at least 0.9, where 1 is the maximum;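 for AC50: cells exposed to chemical for 90 min before the ATP read; actives lower ATP signal relative to DMSO baseline meaning reduced viability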)
How it was run: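 HepG2 cells; test chemical 7 conc. (125 nM–100 uM final) × 90 min; then luminescent ATP detection. DMSO vehicle. Positive control dichlone, 8 conc. from 10 nM to 100 uM final. Loss-of-signal endpoint.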

[5] = CCTE_Harrill_HTTr_Viability_MCF7: CCTE's 6-hour Cell Viability Assessment for the High-Throughput Transcriptomics (HTTr) Platform, in MCF-7 cells cultured in DMEM + 10% fetal bovine serum, Harrill Lab (AID 2284010)
How it was run: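 Viability measured through PI dye exclusion by high-content imaging at 6 h post-dosing.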

[6] = CCTE_Harrill_HTTr_Apoptosis_MCF7: CCTE's 6-hour Apoptosis Assessment for the High-Throughput Transcriptomics (HTTr) Platform, in MCF-7 cells cultured in DMEM + 10% fetal bovine serum, Harrill Lab (AID 2284011)
How it was run: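 MCF-7 cells in DMEM + 10% fetal bovine serum were exposed to chemicals for 6 hours over an eight-point dilution series. Caspase-3/7 activation was imaged by high content imaging with CellEvent Caspase 3/7 Green; bidirectional fitting used DMSO as baseline.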

[7] = molecular target: Nucleoli Translocation, AR (gene 367) (UniProt P10275); assay: UPITT_HCI_U2OS_AR_TIF2_Nucleoli_Agonist: University of Pittsburgh U2OS Androgen Receptor-Transcriptional Intermediary Factor 2 (AR-TIF2) Agonism High Content Imaging Assay for Nucleoli Translocation (AID 2283998; active = hit-call score of the fitted dose curve at least 0.9, where 1 is the maximum)
Chain of Nucleoli Translocation, AR (gene 367) (P10275 whole entry, looked up, the tested form may be a part): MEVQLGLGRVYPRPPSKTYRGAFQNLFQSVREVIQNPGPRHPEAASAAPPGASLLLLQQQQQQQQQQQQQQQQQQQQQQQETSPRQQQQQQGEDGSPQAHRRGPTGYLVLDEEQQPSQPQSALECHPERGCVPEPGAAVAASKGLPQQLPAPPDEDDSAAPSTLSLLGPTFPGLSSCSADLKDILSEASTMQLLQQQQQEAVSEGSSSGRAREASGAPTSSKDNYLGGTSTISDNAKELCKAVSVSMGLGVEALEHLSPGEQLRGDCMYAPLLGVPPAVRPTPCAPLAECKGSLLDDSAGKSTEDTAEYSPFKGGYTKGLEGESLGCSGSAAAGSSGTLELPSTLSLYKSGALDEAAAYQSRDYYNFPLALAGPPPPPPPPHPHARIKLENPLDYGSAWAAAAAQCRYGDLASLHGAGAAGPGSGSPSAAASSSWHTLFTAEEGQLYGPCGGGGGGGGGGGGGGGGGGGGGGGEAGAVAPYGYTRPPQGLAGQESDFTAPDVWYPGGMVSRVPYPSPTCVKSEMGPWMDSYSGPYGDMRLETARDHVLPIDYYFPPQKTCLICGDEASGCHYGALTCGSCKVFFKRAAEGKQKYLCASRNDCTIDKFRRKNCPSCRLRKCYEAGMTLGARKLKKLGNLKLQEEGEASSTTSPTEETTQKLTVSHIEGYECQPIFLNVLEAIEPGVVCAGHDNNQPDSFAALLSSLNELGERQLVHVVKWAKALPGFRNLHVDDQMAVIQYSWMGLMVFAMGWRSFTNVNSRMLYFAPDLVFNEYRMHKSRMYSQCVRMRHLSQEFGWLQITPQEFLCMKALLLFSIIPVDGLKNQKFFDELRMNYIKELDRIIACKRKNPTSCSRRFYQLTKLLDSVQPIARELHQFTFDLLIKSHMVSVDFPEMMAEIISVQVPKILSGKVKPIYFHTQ
How it was run: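 Cells express human AR fused to red fluorescent protein and TIF2 fused to GFP. Red fluorescence in the nucleolar region was quantified by high-content imaging and fitted as gain-of-signal against a DMSO baseline. Compounds were tested at 0.195 to 50 uM final (0.5% DMSO).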

[8] = molecular target: Ratio of Nucleoli Translocation and Cytoplasm, AR (gene 367) (UniProt P10275); assay: UPITT_HCI_U2OS_AR_TIF2_Nucleoli_Cytoplasm_Ratio_Antagonist: University of Pittsburgh U2OS Androgen Receptor-Transcriptional Intermediary Factor 2 (AR-TIF2) Antagonism High Content Imaging Assay for Ratio of Nucleoli Translocation and Cytoplasm (AID 2283999; active = hit-call score of the fitted dose curve at least 0.9, where 1 is the maximum;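 note: antagonists lower the DHT-driven ratio of nucleolar to cytoplasmic red signal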)
Chain of Ratio of Nucleoli Translocation and Cytoplasm, AR (gene 367) (P10275 whole entry, looked up): as the sequence (P10275 whole entry, looked up, the tested form may be a part) above
How it was run: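 High-content imaging quantifies the red nucleolar:cytoplasmic fluorescence ratio in U2OS cells with AR-RFP and TIF2-GFP. Final concentrations are 20 uM (screen) or 0.195–50 uM (dose response), analysed against DHT as baseline.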

[9] = molecular target: Ratio of Nucleoli Translocation and Cytoplasm, AR (gene 367) (UniProt P10275); assay: UPITT_HCI_U2OS_AR_TIF2_Nucleoli_Cytoplasm_Ratio_Agonist: University of Pittsburgh U2OS Androgen Receptor-Transcriptional Intermediary Factor 2 (AR-TIF2) Agonism High Content Imaging Assay for Ratio of Nucleoli Translocation and Cytoplasm (AID 2284000; active = hit-call score of the fitted dose curve at least 0.9, where 1 is the maximum;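 note: hits raise the red nucleolar to cytoplasm ratio above vehicle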)
How it was run: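 U2OS cells expressing RFP-tagged human AR and GFP-tagged TIF2 were imaged by high-content fluorescence microscopy. The endpoint is the ratio of nucleolar to cytoplasmic red fluorescence, fitted for gain of signal relative to DMSO. Concentration-response spanned 0.195 to 50 uM final (0.5% DMSO).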

[10] = CCTE_Harrill_HTTr_CellCount_MCF7: CCTE's Cell Proliferation Assessment for the High-Throughput Transcriptomics (HTTr) Platform, Harrill Lab (AID 2284012; active = hit-call score of the fitted dose curve at least 0.9, where 1 is the maximum;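 note: count of Hoechst-stained nuclei per well by high-content imaging in MCF-7 cells; cells exposed to compound for six hours; intended direction is loss of nuclei count meaning fewer cells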)
How it was run: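 Nuclei counting (Hoechst, high content imaging) in MCF-7 after a 6 h treatment at eight concentrations. Activity fitted bidirectionally, DMSO as negative control.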

DIO1 (gene 1733) = assay: CCTE_GLTED_hDIO1: CCTE's human Deiodinase 1 (DIO1) Inhibition Assay, Great Lakes Toxicology and Ecology Division (GLTED) Lab (AID 2283987; active = hit-call score of the fitted dose curve at least 0.9, where 1 is the maximum;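 note: isolated human DIO1 enzyme in a cell-free setup rather than cells; enzyme activity read as free iodide liberated from substrate via Sandell-Kolthoff colorimetry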)
How it was run: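 Cell-free human DIO1 enzyme was incubated with test chemical for 3 h, and iodide released from substrate was measured by Sandell-Kolthoff absorbance. Loss of signal versus DMSO baseline indicated inhibition; plates were run in triplicate.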

[11] = CCTE_Shafer_MEA_acute_spike_number: CCTE's Neural Acute Assay for Total Number of Spikes, Shafer Lab (AID 2284008);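 for AC50: curve fitted for decrease in spike count so AC50 reflects inhibitors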
How it was run: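 Primary rat cortical neurons on 16-electrode MEA wells; on DIV 13 or 15, 40-min baseline then 40-min recording with compound (0.03-40 uM) at 37 C. Spikes detected at 8x rms noise; percent change versus baseline, DMSO as negative control.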

[12] = CCTE_Shafer_MEA_acute_burst_duration_mean: CCTE's Neural Acute Assay for Mean Burst Duration, Shafer Lab (AID 2284014);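 note: hits are decreases in mean burst duration relative to DMSO controls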
How it was run: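 Primary rat cortical neurons on 16-electrode MEA wells, treated on DIV 13 or 15 with compound (0.03-40 uM; ≥3 wells each). 40-min baseline and 40-min exposure recordings at 37 C; percent change in mean burst duration per well versus DMSO.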

[13] = CCTE_Shafer_MEA_acute_interburst_interval_mean: CCTE's Neural Acute Assay for Mean Interburst Interval, Shafer Lab (AID 2284016);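 note: percent change of mean interburst interval versus each well's own pre-dose baseline; curves fitted for decrease in interburst interval relative to DMSO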
How it was run: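 MEA recording of spontaneous network bursting in primary rat cortical cultures; mean interburst interval was compared before and after a 40-min compound exposure (0.03-40 uM) and expressed as percent change, relative to DMSO.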

[14] = CCTE_Shafer_MEA_acute_burst_percentage_std: CCTE's Neural Acute Assay for Standard Deviation of Burst Percentage, Shafer Lab (AID 2284018);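 note: fitted in the negative direction so actives lower burst percentage SD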
How it was run: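 Primary rat cortical neurons on 16-electrode MEA wells were recorded 40 min at baseline (DIV 13 or 15), then 40 min after compound (0.03-40 uM), at 37 C. Well value is SD across electrodes of spikes-in-bursts/total spikes; endpoint is percent change, DMSO-referenced.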

[15] = CCTE_Shafer_MEA_acute_per_network_burst_spike_number_mean: CCTE's Neural Acute Assay for Average Number of Spikes in a Network Burst, Shafer Lab (AID 2284019)
How it was run: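 Primary rat cortical neurons on 16-electrode MEA wells, DIV 13 or 15, 37 C; 40-min baseline then 40-min recording with compound (0.03-40 uM). Spikes per network burst (total spikes/number of bursts) expressed as percent change from baseline, DMSO reference.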

[16] = CCTE_Harrill_HTTr_Apoptosis_DMEM_12hr: (Pilot) CCTE's 12-hour Apoptosis Assessment for the High-Throughput Transcriptomics (HTTr) Platform, in MCF-7 cells cultured in DMEM + 10% fetal bovine serum, Harrill Lab (AID 2283982)
How it was run: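 MCF-7 cells in DMEM + 10% FBS, exposed 12 h to an eight-point dilution series; caspase-3/7 activation imaged with CellEvent Green. Bidirectional fit versus DMSO.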

[17] = CCTE_Harrill_HTTr_Apoptosis_DMEM_24hr: (Pilot) CCTE's 24-hour Apoptosis Assessment for the High-Throughput Transcriptomics (HTTr) Platform, in MCF-7 cells cultured in DMEM + 10% fetal bovine serum, Harrill Lab (AID 2283983)
How it was run: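 MCF-7 cells in DMEM + 10% FBS, eight-point dilution series, 24 h exposure. Caspase-3/7 activation imaged by high-content imaging with CellEvent Caspase 3/7 Green. Bidirectional curve fitting against DMSO baseline.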

[18] = CCTE_Harrill_HTTr_Apoptosis_PRF_DMEM_6hr: (Pilot) CCTE's 6-hour Apoptosis Assessment for the High-Throughput Transcriptomics (HTTr) Platform, in MCF-7 cells cultured phenol red-free DMEM + 10% charcoal-stripped fetal bovine serum, Harrill Lab (AID 2283984)
How it was run: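 MCF-7 cells in phenol red-free DMEM + 10% charcoal-stripped FBS, eight-point dilution series, 6 h exposure. Caspase-3/7 activation imaged by high-content imaging with CellEvent Caspase 3/7 Green; bidirectional fit versus DMSO baseline.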

[19] = CCTE_Harrill_HTTr_Apoptosis_PRF_DMEM_24hr: (Pilot) CCTE's 24-hour Apoptosis Assessment for the High-Throughput Transcriptomics (HTTr) Platform, in MCF-7 cells cultured in phenol red-free DMEM + 10% charcoal-stripped fetal bovine serum, Harrill Lab (AID 2283986)
How it was run: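 MCF-7 cells in phenol red-free DMEM with 10% charcoal-stripped FBS, exposed 24 h across an eight-point dilution series. Caspase-3/7 activation imaged with CellEvent Green by high content imaging; bidirectional fitting against DMSO.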

Measured: AC50

CC(C)(O)c1ccc(CNC(=O)c2cccnc2Oc2ccc(F)cc2)cc1
active: [2] 18.6 µM
inactive: [1] | [3] | [4] | [5] | [6]

CCOCCOCCO
inactive: [7] | [8] | [9] | [5] | [6] | [10]

Cc1cc(SC2=C(O)C[C@@](CCc3ccc(N)cc3)(C(C)C)OC2=O)c(C(C)(C)C)cc1CO
active: DIO1 (gene 1733) 66.3 µM
not listed: [16] | [17] | [18] | [19]
inactive: all other assays above

CCc1cc(C2=C(C(=O)O)N(c3ccccc3C(F)(F)F)S(=O)(=O)c3ccccc32)cc2c1OCO2
inactive: [1] | [2] | [3] | [11] | [5] | [6] | [10] | [12] | [13] | [14] | [15]

CSc1ccc(Oc2ccc(S(N)(=O)=O)cc2CN(C)C)cc1C
inactive: [8] | [11] | [5] | [6] | [10] | [12] | [13] | [15]
active: [7] 50 µM | [9] 74.8 µM | [14] 32.1 µM

O=C1OC(c2ccc(O)cc2)(c2ccc(O)cc2)c2ccccc21
active: [7] 78.7 µM | [9] 77 µM | [1] 32.6 µM | [4] 9.92 µM
not listed: DIO1 (gene 1733) | [16] | [17] | [18] | [19]
inactive: all other assays above

CC1=C(C)S(=O)(=O)CCS1(=O)=O
inactive: [7] | [9] | [11] | [5] | [6] | [10] | [12] | [13] | [14] | [15]

O=C1CCCCC1
inactive: [7] | [9] | [5] | [6] | [10]

O=C(NS(=O)(=O)/C=C/c1cccs1)c1ccc(F)cc1Br
inactive: [9] | [5] | [6]

CCN(CC)CCOc1ccc(C(=C(Cl)c2ccccc2)c2ccccc2)cc1
active: [16] 83.4 µM | [17] 66.2 µM | [18] 79.6 µM | [19] 68.3 µM | DIO1 (gene 1733) 70.7 µM | [2] 91 µM | [4] 84.2 µM | [11] 2.58 µM | [14] 29.1 µM
not listed: [10]
inactive: all other assays above
